Compound activity: PubChem, National Center for Advancing Translational Sciences (NCATS)
Hits are enriched below; roughly 2.1% of the tested compounds scored in any of these assays.
aSyn yeast inh – rescues yeast growth from alpha-synuclein toxicity; Yeast expressing alpha-synuclein, growth rescue, BacTiter-Glo, 24 h; Potency, µM (series often up to 46.1 µM), inactives show top-dose growth rescue (activation), actives largely listed as activators; 370,000 tested, 0.14% active; further: % of control where 0% means no effect; nearly all actives have a fitted effect of over 65% in size
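Galactose-induced alpha-syn yeast (OD600=0.02, raffinose-pregrown) + pinned cpd, 24 hr, 30 deg C; growth by BacTiter-Glo luminescence. Growth restoration scores as activation.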
Abeta rescue – compounds reversing amyloid beta toxicity in yeast; Potency, µM (series often up to 46.1 µM), actives largely listed as activators; 410,000 tested, 0.063% active; yeast expressing A-beta42, growth rescue, OD600, 48 h; response scale: 0% DMSO, 100% iron-clioquinol control; further: nearly all actives have a fitted effect of over 55% in size
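Yeast A-beta toxicity model in growth medium with pinned compounds, 48 h at 30 C; growth read as absorbance at 600 nm. Normalized to FeCl3/clioquinol equimolar mix (positive) and DMSO (negative).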
TDP43 rescue – TDP-43 toxicity inhibition in yeast; TDP-43 expressing yeast growth rescue, BacTiter-Glo, 24 h; Potency, µM (top dose mostly 46.1 µM), inactives show at the highest dose growth rescue (activation), usual class: activators; 410,000 tested, 1.8% active; AID 652104; further: % of control where 0% means no effect; nearly all actives have a fitted effect of over 50% in size
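Growth rescue of TDP-43-toxic yeast measured as ATP luminescence (BacTiter-Glo). Cells grown to mid-log in raffinose, induced in galactose at OD600=0.02, exposed to compound 24 hr at 30 deg C.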
FUS yeast rescue – rescues growth of FUS-expressing yeast; S. cerevisiae FUS-expressing, growth rescue, OD600, 24 h; Potency, µM (doses to about 76.6 µM), most hits filed as activators; 390,000 tested, 0.24% active; AID 1347120;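 further: plate controls were DMSO vehicle for no effect and reference control for full effect; nearly all actives have a fitted effect of over 55% in size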
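Cultures pregrown in 2.5% raffinose medium are shifted to minimal medium containing 2% galactose to express toxic FUS. Compounds are tested at several concentrations. After 24hr at 30C, growth is quantified at 600 nm absorbance.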
An asterisk follows results filed as active; i = inactive; u = inconclusive; x = no result given. The call rests on the fitted dose curve; in most records, active means well fitted curve in the direction sought with a large enough effect; inconclusive means small, poorly fitted or top-dose-only effect, or another doubt; inactive means no such curve, though single readings can be large; an effect the other way counts as inactive or inconclusive. Potency means the concentration at half of the fitted maximal effect.

SMILES	aSyn yeast inh	Abeta rescue	TDP43 rescue	FUS yeast rescue
COc1ccccc1-c1cc(NC(C)=O)c2ncc(-c3ccccc3)n2c1	25%	i	u	i
Cc1nonc1CN(C)C(=O)c1ccc(OC2CCN(Cc3ccccn3)CC2)cc1	-4%	i	-29%	i
CC(C)N(C(=O)[C@H]1C[C@H](CC(=O)NCc2ccco2)C(=O)N2CCc3c([nH]c4cc(-c5ccco5)ccc34)[C@]12C)C(C)C	u	i	13µM*	u
CN(c1ncnc(N)c1[N+](=O)[O-])C1CCCCC1	5%	i	13µM*	i
Cc1ccc(C(=O)Nc2ccccc2)cc1S(=O)(=O)Nc1ccccc1	x	i	1%	i
Cc1oc(C)c(C(=O)O)c1C(=O)O	0%	i	-12%	i
Cc1cccc(C)c1NC(=O)c1nc(S(=O)(=O)Cc2ccccc2)ncc1Cl	19%	i	10µM*	i
Cc1cc(Sc2ncnc(N)c2[N+](=O)[O-])ncn1	-8%	i	22µM*	i
O=C(O)/C=C/c1ccccc1Oc1ccccc1	30%	i	18µM*	i
Cc1ccccc1NC(=O)CSc1ccc(-c2cccnc2)nn1	0%	i	29%	i
Cn1ncc2c(NCc3ccccc3)nc(NCCCO)nc21	-8%	i	10%	i
CN(C)Cc1c(C(=O)N/N=C/c2ccc(OCc3c(F)cccc3Cl)cc2)nnn1-c1nonc1N	-1%	i	11µM*	i
O=C(c1noc2c1CCCCC2)N1CCN(c2cccc(Cl)c2)CC1	x	i	8.9µM*	i
CCCN(CC1CC1)C(=S)Nc1ccc(Oc2ccccc2)cc1	0%	i	20µM*	x
O=C(Nc1ccccc1)c1cc(C2CCCCN2C(=O)CCCc2ccccc2)on1 (stereo unspecified)	13%	i	0%	u
COc1ccc(NC(=O)c2nc(SC)ncc2Cl)cc1	1%	i	20µM*	i
Cc1c(CCNC(=O)c2ccco2)sc2nc(-c3ccc(F)cc3)nn12	x	i	u	i
C(=N\NC1=Nc2cccc3cccc1c23)/c1ccccn1	0%	u	20µM*	i
COCCCN(C(=O)c1ccc(N2CCCC2=O)cc1)c1c(N)n(Cc2ccccc2)c(=O)[nH]c1=O	0%	i	-18%	i
CC1CCCN(Cc2c(O)ccc3c(=O)c(-c4ccccc4Cl)c(C(F)(F)F)oc23)C1 (stereo unspecified)	x	i	9%	i
O=C1CCCc2nc(N3CCCCC3)sc21	0%	i	25%	i
CCC(=O)N1CCN(c2ccc(Cl)cc2NC(=O)c2ccc3c(c2)OCCO3)CC1	1%	i	25µM*	u
Cc1cccc(Cn2cc(/C=C/[N+](=O)[O-])c3ccccc32)c1	-16%	i	14µM*	i
S=C(NCCc1ccccc1)NCc1cccc(Cl)c1	4%	16µM*	23%	i
CN(C)S(=O)(=O)Oc1ccsc1C(=O)Nc1ccccc1Cl	10%	i	44%	i
SMILES	aSyn yeast inh	Abeta rescue	TDP43 rescue	FUS yeast rescue
CC(C)(C)OC(=O)N1CCCN(C(=O)Nc2ccc(OC(F)(F)F)cc2)CC1	10%	i	1%	i
Cc1cnc(CNc2nc3cc(-c4ccccc4C)sc3c(=O)n2C)cn1	9%	i	35µM*	i
COc1ccc(-c2cccc(NS(=O)(=O)c3cccs3)c2)nn1	x	i	22%	i
O=C(Nc1ccccc1Cl)c1csc(-c2cccnc2)n1	0%	i	u	i
Cc1ccc(O)c(Nc2nc3ccccc3c3nncn23)c1	x	i	25%	i
COc1cccc(C(=O)Oc2ccc3ccc(O)cc3c2)c1	-1%	i	20µM*	i
Nc1nc(Cl)nc2c1ncn2C1CCC(CO)O1 (stereo unspecified)	1%	i	17%	i
O=C(CCCCCn1c(=S)[nH]c2ccccc2c1=O)NCc1ccc2c(c1)OCO2	1%	i	7.1µM*	i
C[C@H]1CN([C@@H](C)CO)C(=O)CCCn2cc(nn2)CO[C@@H]1CN(C)C(=O)Nc1cccc2ccccc12	-11%	i	23%	i
O=C(NCc1ccccc1Cl)c1ccc(S(=O)(=O)Nc2cccc(C(F)(F)F)c2)cc1	9%	i	22%	x
